Source: PubChem BioAssay (EPA / NIEHS)
Several values for one entry are separate records, joined by “and”; a condition that tells them apart may be missing. Equal entries are not always repeated. Inconclusive results are not listed. Activity calls are given as the source filed them. Rule for the calls, unless noted: active = hit-call score of the fitted dose curve at least 0.9, where 1 is the maximum; inconclusive = response in the unintended direction; inactive = score below 0.9.

Biological target: Estrogen receptor beta (Homo sapiens) (UniProt Q92731)
Sequence (Q92731 whole entry, looked up, the tested form may be a part): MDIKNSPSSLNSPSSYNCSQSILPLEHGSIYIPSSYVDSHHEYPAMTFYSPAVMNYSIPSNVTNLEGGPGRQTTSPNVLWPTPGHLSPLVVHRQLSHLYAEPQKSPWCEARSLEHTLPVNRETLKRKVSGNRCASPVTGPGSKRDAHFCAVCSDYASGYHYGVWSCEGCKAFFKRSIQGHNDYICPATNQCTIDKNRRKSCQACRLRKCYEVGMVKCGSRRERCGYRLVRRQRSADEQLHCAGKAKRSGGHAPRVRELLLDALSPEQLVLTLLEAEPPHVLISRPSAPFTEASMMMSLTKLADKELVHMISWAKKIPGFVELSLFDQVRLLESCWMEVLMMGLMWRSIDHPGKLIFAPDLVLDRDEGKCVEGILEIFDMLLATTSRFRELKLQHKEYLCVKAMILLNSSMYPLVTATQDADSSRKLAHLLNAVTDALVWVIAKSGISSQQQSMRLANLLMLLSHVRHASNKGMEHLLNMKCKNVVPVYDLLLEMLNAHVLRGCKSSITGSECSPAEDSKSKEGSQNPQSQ
Assay: OT_ER_ERbERb_1440: Odyssey Thera (OT) 24-hour HEK293T Protein-Complementation Assay for Estrogen Receptor-beta/-beta Homodimer (AID 2283380);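 note: fluorescence gain from ER beta LBD homodimer complementation read by laser scanning cytometry; scored as signal increase over DMSO baseline for both agonists and antagonists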
Method in brief: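 HEK293T cells stably expressing human ER-beta LBD (aa 310-547) PCA homodimer pair, dosed 24 h; formaldehyde-fixed, Draq5-stained. Readout: increase in nuclear (agonist) or nuclear plus cytoplasmic (antagonist) fluorescence intensity versus DMSO, gain-of-signal fitting.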

SMILES	outcome	AC50
Oc1c(Cl)cc(Cl)cc1Cl	inactive	
CN(C)C(=S)S	inactive	
CCN(CCO)CCO	inactive	
O=C(CBr)c1ccc(O)cc1	inactive	
N#CCCC(Br)(C#N)CBr (stereo not given)		11.9 µM (active)
CCC[CH2][Sn]([CH2]CCC)([CH2]CCC)[CH2]CCC	inactive	
CN(N=O)C(N)=O	inactive	
Nc1ccc(N)cc1		12.4 µM (active)
CCOc1ccc(N)cc1	inactive	
COc1nn(C(=O)NS(=O)(=O)c2ccccc2OC(F)(F)F)c(=O)n1C	inactive	
CCCSP(=S)(OCC)Oc1ccc(SC)cc1 (stereo not given)	inactive	
O=[N+]([O-])c1ccccc1O	inactive	
Nc1ncn[nH]1	inactive	
CC(C)=CC1C(C(=O)OCc2cccc(Oc3ccccc3)c2)C1(C)C (stereo not given)	inactive	
O=CCCl	inactive	
COC(=O)Nc1cccc(OC(=O)Nc2cccc(C)c2)c1	inactive	
O=C(NC(=O)c1c(F)cccc1F)Nc1ccc(Cl)cc1	inactive	
Clc1cccc(Cl)c1	inactive	
Cc1cc(Cl)ccc1O		63.8 µM (active)
CCOP(=S)(OCC)O/N=C(\C#N)c1ccccc1		50 µM (active)
O=C(O)COc1ccc(Cl)cc1	inactive	
Cc1cc(Cl)ccc1OC(C)C(=O)O (stereo not given)	inactive	
CC(C)(C)c1ccccc1O	inactive	
Cc1cc(C)cc(C)c1	inactive	
CC1(C)[C@H](C(=O)O[C@H](C#N)c2cccc(Oc3ccccc3)c2)[C@@H]1/C=C(\Cl)C(F)(F)F	inactive	

Biological target: Estrogen receptor (Homo sapiens) (UniProt P03372)
Sequence (P03372 whole entry, looked up): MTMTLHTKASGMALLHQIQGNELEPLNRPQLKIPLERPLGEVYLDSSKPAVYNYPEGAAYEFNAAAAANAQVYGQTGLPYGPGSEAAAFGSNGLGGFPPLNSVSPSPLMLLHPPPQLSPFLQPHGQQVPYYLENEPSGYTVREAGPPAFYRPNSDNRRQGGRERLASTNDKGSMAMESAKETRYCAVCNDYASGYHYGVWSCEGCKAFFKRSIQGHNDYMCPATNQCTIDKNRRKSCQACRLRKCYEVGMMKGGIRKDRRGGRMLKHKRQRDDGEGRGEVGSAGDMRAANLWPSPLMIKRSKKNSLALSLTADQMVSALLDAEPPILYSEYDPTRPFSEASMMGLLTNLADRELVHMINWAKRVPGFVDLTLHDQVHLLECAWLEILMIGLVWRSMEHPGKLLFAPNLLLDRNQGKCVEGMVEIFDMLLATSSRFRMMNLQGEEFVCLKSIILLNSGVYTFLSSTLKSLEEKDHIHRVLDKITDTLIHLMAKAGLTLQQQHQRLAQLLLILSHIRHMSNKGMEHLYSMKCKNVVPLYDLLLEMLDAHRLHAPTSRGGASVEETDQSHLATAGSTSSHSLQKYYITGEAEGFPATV
Assay: OT_ERa_GFPERaERE_0480: Odyssey Thera (OT) 8-hour HeLa Transcription Induction Assay for Estrogen Receptor (AID 2283381; active = hit-call score of the fitted dose curve at least 0.9, where 1 is the maximum; inactive = score below 0.9)
Method in brief: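 HeLa cells expressing GFP reporter under estrogen response element, imaged 8 h after dosing. GFP induction quantified by high-content fluorescence microscopy image analysis; gain of signal fitted versus DMSO.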

SMILES	outcome	AC50
CCN(CCO)CCO	inactive	
N#CCCC(Br)(C#N)CBr (stereo not given)	inactive	
CCOc1ccc(N)cc1	inactive	
C=CCN=C=S	inactive	
CCCSP(=S)(OCC)Oc1ccc(SC)cc1 (stereo not given)	inactive	
CC(C)=CC1C(C(=O)OCc2cccc(Oc3ccccc3)c2)C1(C)C (stereo not given)	inactive	
O=CCCl	inactive	
O=C(NC(=O)c1c(F)cccc1F)Nc1ccc(Cl)cc1	inactive	
O=[N+]([O-])c1ccc(Cl)c([N+](=O)[O-])c1		8.64 µM (active)
O=C(O)COc1ccc(Cl)cc1	inactive	
Cc1cc(Cl)ccc1OC(C)C(=O)O (stereo not given)	inactive	

Biological target: Estrogen receptor (Homo sapiens) (UniProt P03372)
Assay: OT_ERa_GFPERaERE_0120: Odyssey Thera (OT) 2-hour HeLa Transcription Induction Assay for Estrogen Receptor (AID 2283382)
Method in brief: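 HeLa cells were dosed for 2 h, then GFP reporter induction was quantified by fluorescence microscopy with high-content image analysis. Gain of signal fitted against DMSO baseline.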

SMILES	outcome
CCN(CCO)CCO	inactive
N#CCCC(Br)(C#N)CBr (stereo not given)	inactive
CCOc1ccc(N)cc1	inactive
C=CCN=C=S	inactive
CCCSP(=S)(OCC)Oc1ccc(SC)cc1 (stereo not given)	inactive
CC(C)=CC1C(C(=O)OCc2cccc(Oc3ccccc3)c2)C1(C)C (stereo not given)	inactive
O=CCCl	inactive
O=C(NC(=O)c1c(F)cccc1F)Nc1ccc(Cl)cc1	inactive
O=C(O)COc1ccc(Cl)cc1	inactive
Cc1cc(Cl)ccc1OC(C)C(=O)O (stereo not given)	inactive

Biological target: Bile acid receptor (Homo sapiens) (UniProt Q96RI1)
Sequence (Q96RI1 whole entry, looked up): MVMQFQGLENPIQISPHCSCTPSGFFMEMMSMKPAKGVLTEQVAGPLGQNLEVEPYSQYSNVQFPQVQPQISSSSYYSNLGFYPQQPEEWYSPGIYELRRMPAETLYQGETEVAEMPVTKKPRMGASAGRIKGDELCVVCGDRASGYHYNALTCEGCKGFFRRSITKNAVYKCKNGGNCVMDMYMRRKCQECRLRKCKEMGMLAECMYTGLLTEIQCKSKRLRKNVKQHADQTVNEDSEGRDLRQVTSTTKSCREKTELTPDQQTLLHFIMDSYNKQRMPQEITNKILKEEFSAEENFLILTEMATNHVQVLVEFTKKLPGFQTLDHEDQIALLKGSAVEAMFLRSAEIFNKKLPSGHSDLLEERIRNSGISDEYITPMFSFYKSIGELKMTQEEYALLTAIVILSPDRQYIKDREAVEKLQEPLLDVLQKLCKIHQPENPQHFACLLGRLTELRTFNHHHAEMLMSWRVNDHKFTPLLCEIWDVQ
Assay: OT_FXR_FXRSRC1_0480: Odyssey Thera (OT) 8-hour HEK293T Protein-Complementation Assay for Farnesoid X receptor/SRC-1 Co-activator (AID 2283383)
Method in brief: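 HEK293T protein-fragment complementation assay: FXR and SRC-1 coactivator are fused to reporter fragments, and their interaction restores a fluorescent reporter. Readout was taken 8 h after dosing, with gain of signal fit relative to DMSO.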

SMILES	outcome	AC50
O=C(CBr)c1ccc(O)cc1	inactive	
C=CCN=C=S	inactive	
CCCSP(=S)(OCC)Oc1ccc(SC)cc1 (stereo not given)		22.8 µM (active)
OCCCCO	inactive	
Nc1ncn[nH]1	inactive	
CC(C)=CC1C(C(=O)OCc2cccc(Oc3ccccc3)c2)C1(C)C (stereo not given)	inactive	
O=C(NC(=O)c1c(F)cccc1F)Nc1ccc(Cl)cc1	inactive	
Cc1cc(Cl)ccc1O	inactive	
O=C(O)C1(c2ccc3c(c2)OC[C@H](Cc2ccc(-c4ccccc4)cc2)[C@H]3O)CCCC1		77 µM (active)
CCOP(=S)(OCC)O/N=C(\C#N)c1ccccc1		32.5 µM (active)
CC1(C)[C@H](C(=O)O[C@H](C#N)c2cccc(Oc3ccccc3)c2)[C@@H]1/C=C(\Cl)C(F)(F)F	inactive	

Biological target: Bile acid receptor (Homo sapiens) (UniProt Q96RI1)
Assay: OT_FXR_FXRSRC1_1440: Odyssey Thera (OT) 24-hour HEK293T Protein-Complementation Assay for Farnesoid X receptor/SRC-1 Co-activator (AID 2283384)
Method in brief: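 HEK293T cells, 24 h after chemical dosing. FXR–SRC-1 coactivator interaction read as fluorescence from protein-fragment complementation of a split reporter. Gain of signal fitted against DMSO baseline.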

SMILES	outcome	AC50
O=C(CBr)c1ccc(O)cc1	inactive	
CCC[CH2][Sn]([CH2]CCC)([CH2]CCC)[CH2]CCC		11.8 µM (active)
Nc1ccc(N)cc1	inactive	
CCOc1ccc(N)cc1		46.8 µM (active)
COc1nn(C(=O)NS(=O)(=O)c2ccccc2OC(F)(F)F)c(=O)n1C	inactive	
CCCSP(=S)(OCC)Oc1ccc(SC)cc1 (stereo not given)	inactive	
OCCCCO	inactive	
CC(C)=CC1C(C(=O)OCc2cccc(Oc3ccccc3)c2)C1(C)C (stereo not given)		12.3 µM (active)
COC(=O)Nc1cccc(OC(=O)Nc2cccc(C)c2)c1	inactive	
O=C(NC(=O)c1c(F)cccc1F)Nc1ccc(Cl)cc1	inactive	
Cc1cc(Cl)ccc1O	inactive	
O=C(O)C1(c2ccc3c(c2)OC[C@H](Cc2ccc(-c4ccccc4)cc2)[C@H]3O)CCCC1		90 µM (active)
CCOP(=S)(OCC)O/N=C(\C#N)c1ccccc1	inactive	
CC1(C)[C@H](C(=O)O[C@H](C#N)c2cccc(Oc3ccccc3)c2)[C@@H]1/C=C(\Cl)C(F)(F)F	inactive	

Biological target: Retinoic acid receptor RXR-alpha (Homo sapiens) (UniProt P19793)
Sequence (P19793 whole entry, looked up): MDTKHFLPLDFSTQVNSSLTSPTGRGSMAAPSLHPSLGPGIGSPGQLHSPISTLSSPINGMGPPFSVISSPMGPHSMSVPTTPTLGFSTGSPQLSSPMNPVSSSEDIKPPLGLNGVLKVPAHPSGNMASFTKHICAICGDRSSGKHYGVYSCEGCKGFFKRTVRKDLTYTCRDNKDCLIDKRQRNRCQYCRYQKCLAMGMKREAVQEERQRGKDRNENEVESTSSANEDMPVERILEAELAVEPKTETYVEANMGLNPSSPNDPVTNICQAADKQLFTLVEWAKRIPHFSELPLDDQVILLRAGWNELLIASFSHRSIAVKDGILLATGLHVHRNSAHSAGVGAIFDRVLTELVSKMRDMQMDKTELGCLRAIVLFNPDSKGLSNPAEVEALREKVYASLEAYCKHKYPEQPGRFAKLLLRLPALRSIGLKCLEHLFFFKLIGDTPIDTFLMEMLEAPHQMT
Assay: OT_NURR1_NURR1RXRa_0480: Odyssey Thera (OT) 8-hour HEK293T Protein Complementation Assay for Nurr1/retinoid X receptor (RXR) (AID 2283385)
Method in brief: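 HEK293T cells expressing Nurr1 and RXRα fused to reporter fragments (protein-fragment complementation); fluorescence measured 8 h after dosing. Gain of signal fitted relative to DMSO.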

SMILES	outcome	AC50
CN(C)C(=S)S	inactive	
O=c1[nH]c(=O)n(Cl)c(=O)n1Cl	inactive	
O=C(CBr)c1ccc(O)cc1	inactive	
CN(N=O)C(N)=O	inactive	
Nc1ccc(N)cc1	inactive	
CCOc1ccc(N)cc1	inactive	
COc1nn(C(=O)NS(=O)(=O)c2ccccc2OC(F)(F)F)c(=O)n1C	inactive	
C=CCN=C=S	inactive	
OCCCCO	inactive	
CC(C)=CC1C(C(=O)OCc2cccc(Oc3ccccc3)c2)C1(C)C (stereo not given)	inactive	
O=CCCl	inactive	
COC(=O)Nc1cccc(OC(=O)Nc2cccc(C)c2)c1	inactive	
O=C(NC(=O)c1c(F)cccc1F)Nc1ccc(Cl)cc1	inactive	
OCCN(CCO)CCO	inactive	
O=c1nc(O)n(Cl)c(=O)n1Cl	inactive	
Cc1cc(Cl)ccc1O	inactive	
O=C(O)C1(c2ccc3c(c2)OC[C@H](Cc2ccc(-c4ccccc4)cc2)[C@H]3O)CCCC1		76.2 µM (active) and 86.6 µM (active)
CCOP(=S)(OCC)O/N=C(\C#N)c1ccccc1	inactive	
O=C(O)COc1ccc(Cl)cc1	inactive	
Cc1cc(Cl)ccc1OC(C)C(=O)O (stereo not given)	inactive	
CC(C)(C)c1ccccc1O	inactive	
Cc1cc(C)cc(C)c1	inactive	
Clc1cccc(Cl)c1Cl	inactive	
CCCCCCCCCCCCc1cccc(S(=O)(=O)O)c1	inactive	
